# Source: PubChem BioAssay
# MT1-MMP txn act: activates MT1-MMP transcription | HT1080 MT1-MMP promoter luciferase reporter, luminescence, overnight; stronger effect = higher value | activation factor at 10 µM | 86,000 tested, 0.16% active | AID 750;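 active means activation factor of at least 2 for MT1-MMP transcription at 10 µM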
# ERb SRC1 inh: blocks coactivator binding to human estrogen receptor beta; Q92731; TR-FRET ER-beta LBD / SRC1-Cy5 peptide binding; receptor agonist-loaded with 1 µM estradiol; inhibition, % at 25.6 µM; 86,000 tested, 1.3% active;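 active means compounds whose percent inhibition of the receptor-coactivator binding signal exceeds about 50% in the single-dose screen, limit read from the data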;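 further: 0% = receptor plus peptide wells without compound and 100% = peptide-only wells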
# ERa SRC1 pot: ER-alpha (human) coactivator binding potentiation; AID 639; P03372; TR-FRET ERalpha-LBD/SRC-Cy5 coactivator binding, 2 h; 100 = basal binding, no effect; 86,000 tested, 1.3% active; coactivator binding (% of control), % at 25.6 µM; in the data active means activity above about 200%;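 further: binding measured in presence of low estradiol as agonist stimulus; 0% = peptide alone without receptor and 100% = receptor with peptide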
# Smad3 inh: blocks human Smad3 binding to FoxH1 peptide. P84022. TR-FRET Smad3/Dy647-FoxH1 peptide binding, europium anti-His. inhibition, % at 25 µM. 88,000 tested, 0.29% active. AID 630;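 active means compounds that reduce the energy-transfer binding signal between the protein and its labelled peptide by more than half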;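 further: 0% = Smad3 plus labelled peptide maximal FRET and 100% = peptide-only background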
# Target sequence (P84022 whole entry, looked up): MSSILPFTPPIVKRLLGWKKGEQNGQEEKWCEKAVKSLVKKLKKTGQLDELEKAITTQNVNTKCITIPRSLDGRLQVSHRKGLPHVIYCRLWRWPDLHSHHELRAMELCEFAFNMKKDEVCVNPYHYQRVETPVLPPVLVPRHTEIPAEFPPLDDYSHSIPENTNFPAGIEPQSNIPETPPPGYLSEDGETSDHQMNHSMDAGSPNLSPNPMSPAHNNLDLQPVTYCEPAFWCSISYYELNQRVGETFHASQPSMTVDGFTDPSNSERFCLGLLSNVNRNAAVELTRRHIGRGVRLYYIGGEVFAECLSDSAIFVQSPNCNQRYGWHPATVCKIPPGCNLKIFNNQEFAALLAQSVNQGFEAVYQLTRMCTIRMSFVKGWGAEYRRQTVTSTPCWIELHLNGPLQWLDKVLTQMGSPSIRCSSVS
# Calb biofilm kill: kills Candida albicans biofilms; C. albicans biofilm + clotrimazole, Alamar Blue; inhibition, % at 6 µM; 85,000 tested, 0.14% active; AID 834;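 active means inhibition above 20%; inactive means inhibition below 20%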;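 further: preformed 24 hr biofilms exposed to compound for 48 hr; 0% = biofilm without compound and 100% = blank killed by clotrimazole plus chlorhexidine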
# ERa SRC1 inh: ER-alpha (human) coactivator binding inhibition | 86,000 tested, 1.7% active | inhibition, % at 25.6 µM | P03372 | TR-FRET ER-alpha LBD / SRC-1 peptide, estradiol-bound; in the data active means inhibition above about 50%;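 further: 0% = receptor plus peptide control and 100% = peptide only without receptor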
# * marks the source's active call; other numbers are inactive results; i = inactive; . = no result shown; [ ] = another dose, or the depositor's remark. Only some compounds are listed: those with a hit (about 3.8% of all), similar ones and a draw of the others.
SMILES,MT1-MMP txn act,ERb SRC1 inh,ERa SRC1 pot,Smad3 inh,Calb biofilm kill,ERa SRC1 inh
COC(=O)CCCC(=O)O,.,.,.,-12.4,.,.
CCCCNC(=O)C(Cc1ccccc1)NS(=O)(=O)c1ccc2c(c1)c(=O)n(C)c(=O)n2C (configuration not stated),.,12.3,122.3,-7.6,11.8,85.5*[fluorescence artefact?]
O=S(=O)(Nc1ccccn1)c1ccc(Cl)cc1,1.1,-4.9,89.0,-1.7,0.1,-4.9
CN(c1ccc(F)cc1)S(=O)(=O)c1ccc2[nH]cc(C(=O)O)c(=O)c2c1,1.2,26.8,47.0,9.9,4.3,55.0*[fluorescence artefact?]
O=C(CSc1nc2ccccc2s1)c1sc2sc3ccccc3[n+]2c1O,.,.,.,96.3*,.,.
COc1ccc(Cn2nnnc2C(c2ccccc2OC)N2CCC(C(N)=O)CC2)cc1 (configuration not stated),1,64.2*,99.6,5.3,2.9,-4.8
Cc1ccc2c(c1)cc(CN(CCc1ccccc1)C(=O)N1CCOCC1)c1nnnn12,1.1,-3.9,113.2,9.2,9.2,64.6*[fluorescence artefact?]
CN(C)CCNS(=O)(=O)N(C)C,.,.,.,2.2,.,.
O=C(O)/C=C/c1c2ccc(=O)c(O)c-2oc2c(O)c(O)ccc12,.,.,.,-0.2,.,.
O=S(=O)(O)c1ccc(NN(c2c(O)ccc3ccccc23)S(=O)(=O)O)cc1,.,.,.,98.5*,.,.
c1coc(-c2nc(-c3ccco3)c(-c3ccco3)nc2-c2ccco2)c1,1.1,85.5*[fluorescence artefact?],10.1,17.9,8.2,87.0*[fluorescence artefact?]
Cc1cc2cc3c(cc2nc1SCC(=O)N1c2ccccc2CC1C)OCO3 (configuration not stated),1.2,48.3,162.3,-2.4,5.4,50.5*[fluorescence artefact?]
O=C(Nc1cccc(C(F)(F)F)c1)c1cc2ncc(Br)cn2n1,1.1,46.9,123.8,-26.1,3.8,44.8
COc1ccc(C(=O)Nc2cc(C)c3c(=O)oc4ccccc4c3n2)cc1,.,28.8,142.5,-1.6,8.6,53.0*[fluorescence artefact?]
COC(=O)c1cc2nc(-c3ccccc3)cc(C)n2n1,1,21.8,94.3,-11.9,0.2,10.7
CCOc1ccc(C(=O)Nc2ccc(N3CCCC3)cc2)cc1,1,.,.,.,.,.
CCCCCCc1nc2ccccc2c(=O)n1NC(=O)c1c(O)c2cccc3c2n(c1=O)CC3,1.1,25.1,100.5,-9.4,-2.9,11.8
Brc1ccc(Nc2nc3ccccc3n3nnnc23)cc1,1.3,-19.7,112.8,7.6,1.1,0.3
CN1C=CC2=C(C#N)C(N)C(C#N)(C#N)[C@H](c3ccccc3)[C@H]2C1 (some centres not stated),1.1,-2.7,91.5,1.5,8.5,-4.9
O=C(CSc1nc2ccccc2s1)CSc1nc2ccccc2s1,1.1,22.7,107.1,13.6,2.0,15.1
O=C(O)C[C@H](NC(=O)CP(=O)(O)O)C(=O)O.[NH-][C@@H]1CCCC[C@H]1[NH-].[Pt],.,.,.,40.7,.,.
CC(C)(CCC(C)(C)c1ccccc1)c1ccccc1,.,.,.,-3.4,.,.
c1ccc(CN(CC2=NCCN2)c2ccccc2)cc1,1.1,4.2,118.8,5.2,3.3,-5.7
O=C(COC(=O)CCS(=O)(=O)c1ccc(Cl)cc1)Nc1ncc(Cl)cc1Cl,1.2,-0.1,100.6,11.2,5.7,-5.0
Nc1cc2c(cc1C(=O)c1ccc(Cl)cc1)OCCO2,.,2.7,84.0,9.6,1.5,-1.5
SMILES,MT1-MMP txn act,ERb SRC1 inh,ERa SRC1 pot,Smad3 inh,Calb biofilm kill,ERa SRC1 inh
O=C(NCCc1ccccc1)c1cc2ncc(Br)cn2n1,1.4,77.3*[fluorescence artefact?],40.6,19.4,4.5,76.5*[fluorescence artefact?]
O=C1[C@@H]2[C@H](C(=O)N1CN1CCSCC1)[C@H]1[C@@H]3C=C[C@@H]([C@@H]4C(=O)N(CN5CCSCC5)C(=O)[C@@H]34)[C@@H]21,.,.,.,-3.4,.,.
Oc1c(C=Nc2cccc3cccnc23)sc2ccccc12,0.9,50.8*[fluorescence artefact?],63.7,0.2,6.2,78.8*
COC(=O)c1ccc(Cn2nc(C)c(Br)c2C)cc1,1.1,65.7*[fluorescence artefact?],101.6,2.0,3.8,-5.1
Cn1c(=O)c2[nH]c(COCc3nc4c([nH]3)c(=O)n(C)c(=O)n4C)nc2n(C)c1=O,.,.,.,0.9,.,.
CCCC(c1cc(C(C)(C)C)c(O)cc1C)c1cc(C(C)(C)C)c(O)cc1C,.,.,.,0.8,.,.
Cc1ccc(C)c(Cn2c(=O)n(CCC(=O)NCc3ccco3)c(=O)c3sccc32)c1,1.1,-3.8,204.6*,-16.6,6.8,20.5
Cc1ccc2c(c1)N(C(=O)CSc1nncn1C)C(C)(C)c1ssc(=S)c1-2,1.2,-5.7,106.7,11.5,9.6,-6.0
Cc1cccc(NC(=O)c2cnc3scc(C)n3c2=O)c1,1.5,17.8,335.6*[fluorescence artefact?],-10.2,-3.3,-4.1
O=C(COC(=O)CN1C(=O)c2ccccc2C1=O)Nc1ncc(Cl)cc1Cl,1.1,55.8*,53.5,-0.8,7.5,60.0*[fluorescence artefact?]
CCOC(=O)Cn1c(=O)oc2cc(S(=O)(=O)N3CCN(c4ccccn4)CC3)ccc21,1.1,33.0,244.9*[fluorescence artefact?],-5.3,-1.5,30.6
O=C(Cc1ccccc1)Nc1nc2ccccc2s1,2*,24.9,66.1,18.2,-0.6,22.7
Cc1ccc(NC(=O)c2cnc3scc(C)n3c2=O)c(C)c1,1.9,38.9,220.0*,-13.0,11.8,50.4*[fluorescence artefact?]
COC(=O)CSc1nc2cc3c(cc2cc1C#N)OCO3,1,15.7,284.3*[fluorescence artefact?],34.7,.,30.1
O=[N+]([O-])c1ccc2c(N=Nc3ccc4ccccc4c3O)c(O)cc(S(=O)(=O)O)c2c1,.,.,.,72.0*,.,.
COC(=O)Cn1c(CCC(=O)O)ccc1-c1ccccc1,1,-1.6,97.0,1.9,30.7*,-6.8
CCn1cc([N+](=O)[O-])c(C(=O)N2N=C(c3ccc4ccccc4c3)CC2c2cc(Br)ccc2O)n1 (configuration not stated),1.2,51.0*[fluorescence artefact?],103.9,3.5,6.5,41.1
CCOc1ccccc1Nc1nc2ccccc2n2cnnc12,1.1,42.6,368.0*[fluorescence artefact?],-1.2,14.2,25.4
COc1ccc(CC(=O)Nc2ccc(-c3nc4cc(C)ccc4o3)c(O)c2)cc1OC,1.2,53.4*[fluorescence artefact?],122.0,-69.5,8.2,89.8*[fluorescence artefact?]
COc1ccc(-n2c(SCC(=O)NC3CCCCC3)nc3ccsc3c2=O)cc1,1.2,41.4,213.8*[fluorescence artefact?],13.0,4.5,18.8
NS(=O)(=O)c1ccc(NC(=O)Nc2ccccc2F)cc1,.,.,.,3.7,.,.
CCOC(=O)c1c(NC(=O)CSc2nc(C)cc(C)c2C#N)sc(C(C)=O)c1C,1,49.1,678.1*[fluorescence artefact?],i,2.5,61.2*[fluorescence artefact?]
C=CCc1cccc(/C=N/c2ncccc2O)c1O,1.3,57.8*[fluorescence artefact?],62.8,15.9,-0.4,21.5
CC(C)(C)n1nnnc1C(c1cc2cc3c(cc2[nH]c1=O)OCCO3)N1CCSCC1 (configuration not stated),1.2,-0.3,84.8,-0.9,9.2,7.0
